Assay outcomes deposited in PubChem BioAssay by several laboratories.
A selection: hits, their analogues and other compounds. The true share with any hit is near 1.4%.
APOBEC3G inh = blocks human APOBEC3G single-stranded DNA deamination; Q9HC16; recombinant A3G, ssDNA deamination FAM/TAMRA fluorescence; inhibition, % at 20 µM; 330,000 compounds, 0.28% hits; AID 493012;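 active means inhibition of at least 40% at 20 µM, with no more than 30% in the related APOBEC3A deaminase screen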;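 further: plate controls were DMSO wells with A3G for no effect and wells lacking A3G enzyme for full effect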
LANA-H2A inh = blocks KSHV LANA binding to histone H2A/H2B. cell-free LANA-H2A/H2B peptide, fluorescence polarization. 320,000 compounds, 0.6% hits. Q9QR71. AID 2629. inhibition, % (concentration not given with the values); in the data active means inhibition mostly above about 10%, no sharp cut-off; inactive means mostly below about 6.7%
HDAC3 inh = blocks human histone deacetylase 3 | inhibition, % at 8.3 µM | AID 2718 | recombinant HDAC3, fluorogenic peptide/trypsin coupled, fluorescence | O15379 | 320,000 compounds, 0.15% hits; in the data active means inhibition above about 26%, passing the limit was not always enough; inconclusive means no clear call, values can overlap the other calls
A3A deaminase = human APOBEC3A DNA deaminase inhibition. P31941. AID 493011. recombinant A3A, FAM/TAMRA ssDNA deamination fluorescence. 330,000 compounds, 0.41% hits. inhibition, % at 20 µM;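 active means at least 40% inhibition at 20 µM here, with at most 30% in a related deaminase screen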;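 further: plate controls were A3A with DMSO for no effect and wells lacking A3A enzyme for full effect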
Starred values were filed as active, the others as inactive; ? = inconclusive; nt = no result shown; + = active, no number; ! = a repeat was not active.

SMILES	APOBEC3G inh	LANA-H2A inh	HDAC3 inh	A3A deaminase
COC(CN(C)S(=O)(=O)c1cc2c3c(c1)CCC(=O)N3CCC2)OC	-6	1	5	-2
CC(=O)c1ccc(CCCCCCCCCC(=O)O)s1	-6	2.8*	4	-2
COc1cc2c(cc1NC(=O)COC(=O)[C@@H](NC(=O)c1ccccc1)C(C)C)oc1ccccc12	-7	25*	2	-3
CC(C)C(C(=O)O)N1C(=O)/C(=C/c2cccn2C)SC1=S (stereo not given)	nt	-16	33*	nt
CCCc1cc(=O)oc2c3c(cc(OCC(=O)NCCN4CCOCC4)c12)OC(C)(C)CC3	-8	1	-71	-4
O=C(C1CCN(S(=O)(=O)c2cnc[nH]2)CC1)N1CCN(c2ncccn2)CC1	3	17*	1	3
O=C(O)c1cccc(S(=O)(=O)Nc2ccc3c(c2)OCO3)c1	1	2	8	6
Nc1ccccc1NC(=O)NC(=O)c1ccccc1	-5	-1	41*	-6
O=C(c1cc(C2CC2)nn1-c1ccccc1)N1CCN(Cc2c(F)cccc2Cl)CC1	-7	2	2	-3
O=C(CSc1ccccc1)NCC(c1ccco1)N1CCCCC1 (stereo not given)	0	28*	6	0
CCOc1cc(C(=O)OCC(=O)Nc2ccc(F)cc2Cl)ccc1OCC(=O)N1CCOCC1	-5	nt	nt	0
O=C(Cn1ccc2cc(S(=O)(=O)N3CCCC3)ccc21)NCCc1ccccc1	4	12*	5	-2
C=CC[C@@H](CC(=O)N[C@@H](CO)Cc1ccccc1)C(=O)N[C@H](COC(=O)[C@@H](CC=C)CC(=O)OC(C)(C)C)Cc1c[nH]c2ccccc12	-3	-405	37*	-1
COc1ccc(OC)c(-c2oc3ccccc3c(=O)c2O)c1	-3	3.4*	2	-2
Cc1cc(=O)oc2cc(OCC(=O)N/N=C/c3cc([N+](=O)[O-])ccc3O)ccc12	nt	+	-5	nt
CC(C)CN(C(=O)c1ccc(N2CCCC2=O)cc1)c1c(N)n(Cc2ccccc2)c(=O)[nH]c1=O	-7	26*	7	2
O=C1N=c2ccccc2=C1c1[nH]c(=S)[nH]c1O	-4	12*	1	-1
Cc1cccc(C(=O)OCC(=O)NC(=O)NCc2ccccc2)c1	-5	-2	-1	-1
CCOc1ccc(NC(=O)CC2SC(=O)N(c3ccccc3)C2=O)cc1 (stereo not given)	-3	0	40*	-3
CCc1nn(CC(=O)N(C)C2CCCCC2)c(=O)c2cc3cc(C)ccc3n12	-5	nt	nt	-7
COc1cc(-c2noc(C)c2C(=O)NCCc2ccccc2)cc(OC)c1OC	-5	-2	4	-1
CN1CCC(N(C)C(=O)c2cc(-c3ccc(F)cc3)nc3ccccc23)CC1	-2	-1	-4	-3
O=C(Nc1ccccc1Cl)c1cccc(NC(=O)c2cccs2)c1	-2	38*	-7	0
CN(Cc1ncc[nH]1)C(=O)CC1C(=O)NCCN1Cc1c(F)cccc1Cl (stereo not given)	-7	4	-5	-1
O=C(CN(C(=O)c1csnn1)c1cccc2ccccc12)NCc1ccc(F)cc1	-16	20*	4	2
SMILES	APOBEC3G inh	LANA-H2A inh	HDAC3 inh	A3A deaminase
CCO[C@@H]1OC(C(=O)N2CCN(Cc3ccc4c(c3)OCO4)CC2)=C[C@H](c2csc3ccccc23)[C@H]1CCCO	14	14*	3	3
COc1cccc(-c2nc3ccc(C(=O)NC(C)Cc4cccnc4)cc3o2)c1 (stereo not given)	-2	5	-31	2
COc1ccc(C2N3CC4(C)CN2CC(C)(C3)C4)cc1OC (stereo not given)	-5	6.4*	3	-5
COc1ccc(NC(=O)CN(C)C(=O)C(Sc2ccccc2)c2ccccc2)cc1 (stereo not given)	-4	60*	0	-1
O=C(c1cccc2ccccc12)N1CCCCC1	-9	11*	0	3
CC(=O)N1N=C(c2cccs2)CC1c1ccc(C)o1 (stereo not given)	2	36*	10	1
O=C(NNC(=O)c1ccccc1[N+](=O)[O-])c1ccccc1[N+](=O)[O-]	3	-1	-3	4
O=C(COC(=O)c1cc(S(=O)(=O)N2CCOCC2)ccc1F)NC1CCCCC1	-8	nt	nt	-4
COc1ccc(C(C)(C)C)cc1NC(=O)CSc1ncn[nH]1	-8	nt	nt	-2
Cc1c(/C=N/NC(=O)c2cccnc2)c2ccccc2n1Cc1ccccc1	1	12*	2	0
COc1cccc(-c2c(-c3cc(OC)cc(OC)c3)n(C)c3ccc(-c4cccc5[nH]ccc45)cc23)c1	-8	8	-4	-4
CC(C)(C)OC(=O)NCCc1nnc(SCc2c(Cl)cccc2Cl)o1	-1	1	10	-3
CC(C)C[C@H](NC(=O)c1nc[nH]c1C(=O)NCc1ccccc1)C(=O)OC(C)(C)C	-7	2	40*	0
NC(=O)c1cc(-c2ccccc2)nc(N2CCOCC2)n1	-6	-3	9	-2
COc1ccc(O)c(C(=O)c2cnn(C(=O)c3cccc(N(C)C)c3)c2)c1	-4	-2	30*	-2
Cc1cccc(CCNC(=O)CCS(=O)(=O)c2ccc(Br)cc2)c1	-7	18*	2	-3
C[C@H](CO)N1C[C@H](C)[C@@H](CN(C)S(=O)(=O)c2ccc(F)cc2)Oc2ccc(NS(=O)(=O)c3ccccc3)cc2C1=O	5	-5	7	1
COc1ccc(CCC(=O)OCC(=O)Nc2sccc2C#N)cc1	-4	-3	-2	0
c1ccc(-c2ccccc2OCCCN2CCCCCC2)cc1	-5	84*	2	-1
Cc1ccccc1OCC(=O)OCC(=O)NCc1ccco1	-11	-3	8	-1
CCCC(=O)Nc1ccc(NC(=O)c2ccccn2)cn1	-4	39*	0	0
CC(C)(C)N1CC(OC(N)=O)C1	-5	-1	0	-3
CCC(NC(=O)C1C2C=CC(C2)C1C(=O)O)c1ccc(C)cc1 (stereo not given)	25	104*	0	-6
Cc1c(CC(=O)O)c(=O)oc2cc(OCc3ccc(Cl)cc3)ccc12	-11	44*	-52	-2
CCCC(=O)O[C@]1(C(=O)COC(C)=O)CC[C@H]2[C@@H]3C[C@H](F)C4=CC(=O)C=C[C@]4(C)[C@@]3(F)[C@@H](O)C[C@@]21C	0	22*!	1	1
CC(=O)N1C(C(=O)O)Cc2c([nH]c3ccccc23)C1(C)C (stereo not given)	1	0	-1	-4
CCN(C(=O)CN1C(=O)NC(c2ccccc2)(c2ccc(C)c(C)c2)C1=O)C1CCS(=O)(=O)C1 (stereo not given)	2	-4	0	3
Cc1cc(=O)oc2cc(OC(C)C(=O)NCC3CCC(C(=O)O)CC3)ccc12 (stereo not given)	-7	-1	-4	2
CCOc1cc(/C=C(\C#N)C(=O)NCC2CCCO2)ccc1O (stereo not given)	-11	-7	-5	-3
